High-throughput results (PubChem)
NPC1 promoter act – qHTS Assay for NPC1 Promoter Activators; Huh7 NPC1 promoter luciferase reporter, 24 h; 2.4% of 320,000 active; AID 485313, 2010; Potency, µM (series often up to 9.22 µM), inactives show at the top dose activation, usual class: activators; note: % of control where 0% means no effect; nearly all actives have a fitted effect of over 60% in size
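Luminescence read-out of NPC1 promoter-driven luciferase in stably transfected Huh7 cells; compounds delivered in DMSO and left 24 h at 37C, 5% CO2, qHTS titration format.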
Rab9 prom act – qHTS Assay for Rab9 Promoter Activators. Huh7 Rab9 promoter-luciferase reporter, luminescence, 24 h. Potency, µM (top dose mostly 9.22 µM), for the others: top-dose activation, negative = inhibition, actives largely listed as activators. 2.8% of 320,000 active; note: % of control where 0% means no effect; nearly all actives have a fitted effect of over 60% in size
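Stable Rab9-luc Huh7, 1500 cells/well, 2 h settle; cmpd in DMSO, 24 h, 37 °C/5% CO2; luciferase reagent 10 min RT; luminescence.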
ELG1 DNA repair – qHTS screen for small molecules that inhibit ELG1-dependent DNA repair in human embryonic kidney (HEK293T) cells expressing luciferase-tagged ELG1; Potency, µM (series often up to 46.1 µM), for inactives: at the highest dose activity change, negative = inhibition, usual class: inhibitors; AID 504467, 2011; 2.3% of 330,000 active; HEK293T ELG1-luciferase reporter, luminescence, 16 h; DNA damage induced by 5-fluorouridine; note: % is set by controls: 0 for no effect and ±100 for the full control effect; nearly all actives have a fitted effect of over 55% in size
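DMSO vehicle served as the neutral condition. Each well held 2,000 cells given 5-fluorouridine plus compound; after 16 hr at 37 °C/5% CO2, ONE-Glo was added and luciferase measured 30 min later.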
ELG1 genotox – qHTS screen for small molecules that induce genotoxicity in human embryonic kidney (HEK293T) cells expressing luciferase-tagged ELG1; Potency, µM (titrated, usually from 46 µM), for inactives: top-dose activity change, positive = activation, actives largely listed as activators; AID 504466, 2011; HEK293T ELG1-luciferase reporter, luminescence, 16 h; 1.3% of 330,000 active; note: % of control where 0% means no effect; nearly all actives have a fitted effect of over 60% in size
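Screening used a luciferase reporter fused to human ELG1 in HEK293T cells. Luminescence was read on a CCD plate imager after 16 hr exposure and 30 min ONE-Glo incubation.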
FLuc modulator – qHTS profiling assay for firefly luciferase inhibitor/activator using purifed enzyme and Km concentrations of substrates (counterscreen for miR-21 project). purified FLuc, Km substrates, luminescence inhibition. Luciferin 4-monooxygenase (Photinus pyralis), P08659. Potency, µM (highest dose often 57.5 µM), without a hit: at the top dose activity change, negative = inhibition, actives largely listed as inhibitors. 6.9% of 360,000 active. AID 588342, 2011;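 note: plate controls were vehicle for no effect and reference inhibitor for full effect; nearly all actives have a fitted effect of over 55% in size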
Target sequence (P08659 whole entry, looked up): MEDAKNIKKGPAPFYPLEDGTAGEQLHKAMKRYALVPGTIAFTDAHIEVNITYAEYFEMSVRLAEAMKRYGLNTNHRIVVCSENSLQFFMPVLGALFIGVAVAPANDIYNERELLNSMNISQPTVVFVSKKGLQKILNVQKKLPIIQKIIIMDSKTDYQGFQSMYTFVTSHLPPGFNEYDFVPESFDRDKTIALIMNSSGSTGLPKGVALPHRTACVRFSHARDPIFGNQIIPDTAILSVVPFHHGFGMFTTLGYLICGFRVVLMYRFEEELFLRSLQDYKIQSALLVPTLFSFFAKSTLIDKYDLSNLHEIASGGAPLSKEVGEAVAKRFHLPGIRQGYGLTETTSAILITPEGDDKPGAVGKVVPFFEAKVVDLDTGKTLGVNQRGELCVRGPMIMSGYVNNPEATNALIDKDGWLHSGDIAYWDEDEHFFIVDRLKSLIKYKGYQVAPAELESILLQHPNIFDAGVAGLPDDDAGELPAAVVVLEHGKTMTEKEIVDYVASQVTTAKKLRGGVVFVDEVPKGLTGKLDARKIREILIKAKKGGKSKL
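Purified P. pyralis luciferase (10nM final) with 10uM D-luciferin and 10uM ATP (Km levels) in 50mM Tris acetate pH 7.5, 10mM Mg acetate, 0.01% Tween-20, 0.05% BSA; qHTS 6-point titration, ~60 µM downward; luminescence read.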
SMN2 splice up – qHTS Assay for Enhancers of SMN2 Splice Variant Expression; HEK293 SMN2-luciferase splicing reporter, luminescence, 30-36 h; Potency, µM (top dose mostly 46.1 µM), inactives show at the top dose activity change, positive = activation, usual class: activators; 2.8% of 210,000 active; note: % of control where 0% means no effect; nearly all actives have a fitted effect of over 55% in size
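HEK293 cells carry an SMN2 […]–luciferase reporter in which exon 7 inclusion puts luciferase in frame. Cells were plated 10-12 h before compound addition, then incubated 30-36 h at 37C. ONE-Glo luminescence was read; sodium butyrate at 4.5 mM final served as control.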
An asterisk follows results filed as active; ? = inconclusive; nt = not tested or not shown; [ ] = dose if it differs, or a comment. Sampled rows, rich in hits. Any-hit rate of the full collection: about 9.4%. Calls come from the whole dose curve; as a rule, active = well fitted curve in the direction sought with a large enough effect; inconclusive = small, poorly fitted or top-dose-only effect, or another doubt; inactive = no such curve, though single readings can be large; an effect the other way counts as inactive or inconclusive. Potency is the fitted concentration of half-maximal effect.

SMILES	NPC1 promoter act	Rab9 prom act	ELG1 DNA repair	ELG1 genotox	FLuc modulator	SMN2 splice up
NS(=O)(=O)c1ccc(CCNC(=O)c2ccc3c(c2)OCO3)cc1	-4%	0%	11%	2%	3%	nt
COc1ccc(-c2nnc(CSc3ncnc4sc5c(c34)CCC5)o2)cc1OC	-2%	-3%	0%	23µM*	11%	-4%
CCOC(=O)N1N=C(c2ccc(C)cc2)CC1(O)C(F)(F)F (stereo not drawn)	0.89µM*	0.71µM*	?	?	5.4µM*	21%
COc1ccc(S(=O)(=O)Nc2cc(-c3cn4ccc(C)cc4n3)ccc2C)cc1OC	nt	nt	nt	nt	15µM*	19%
CC1CCCCN1Cc1c(O)ccc2c(=O)c(-c3nc4ccccc4s3)coc12 (stereo not drawn)	24%	21%	?	0%	21µM*	nt
Cc1cc(C)n2nc(CNC(=O)c3ccc(Cl)cc3)nc2n1	nt	nt	nt	nt	-2%	6%
Brc1ccc(-c2csc(N3CCc4ccccc4C3)n2)cc1	0%	-7%	11%	0%	?	-6%
c1ccc(-n2ncc3c(NCCN4CCOCC4)ncnc32)cc1	?	11%	?	13µM*	?	nt
Cc1ccc(C(=O)N2CCN(c3ccc(NC(=O)c4cccs4)cc3)CC2)cc1	0%	-3%	9.2µM*	-14%	2%	nt
CCOc1ccc(CNC(=O)C2CCN(C(=O)c3sccc3-n3cccc3)CC2)cc1	nt	nt	nt	nt	3%	2%
CCCCC/C=C\C/C=C\C/C=C\CCCCCCC(=O)NCCCC(=O)O	nt	nt	nt	nt	nt	12%
Cc1ccc(/C=N/Nc2nncc(-c3ccccc3)n2)o1	29%	?	?	12%	-18%	?
O=c1[nH][nH]c2c(N=Cc3ccccc3O)ccc(F)c12	0%	-8%	1%	-6%	19µM*	nt
COc1ccc(S(=O)(=O)N2CCCOC2CNC(=O)C(=O)NCCc2ccco2)cc1 (stereo not drawn)	-4%	7%	-12%	-4%	2%	nt
CCOC(=O)CSc1nc2ccc(C)cc2cc1C#N	2.8µM*	1.4µM*	?	2.3µM*	12µM*	16µM*
Cc1ccc(C(=O)NCC(=O)NC23CC4CC(CC(C4)C2)C3)cc1	26%	?	?	16µM*	-19%	nt
Cc1[nH]n2c(=O)cc(-c3ccccc3Cl)nc2c1-c1ccccc1	nt	nt	nt	nt	?	-4%
CCn1nc(NC(=O)C2CCCO2)c2cc3cc(C)ccc3nc21 (stereo not drawn)	29%	?	?	15%	17µM*	?
CN(C)c1ccc(-n2cccc2/C=C/[N+](=O)[O-])cc1	-12%	-4%	?	-14%	-15%	-41%
CC(=O)N(C)/C=C1\Sc2ccccc2C1=O	-3%	-4%	15%	5%	?	-4%
COc1ccc(CCn2c(-c3ccco3)nc3ccccc3c2=O)cc1OC	-2%	-5%	10µM*	-29%	1%	-47%
CC(C)c1ccc(OCc2ccc(C(=O)N(C)C)o2)cc1	2.8µM*	1.6µM*	?	10µM*	24µM*	nt
Cc1ccc(-c2noc(C3CC(=O)N(c4ccc5c(c4)OCCO5)C3)n2)cc1 (stereo not drawn)	nt	nt	nt	nt	2%	nt
Cc1csc2c(N3CCN(S(=O)(=O)c4ccc(Cl)cc4)CC3)ncnc12	-2%	-6%	-7%	-1%	1%	nt
Cc1ccc(CNC(=O)Cc2noc3ccccc23)cc1	0.89µM*	1.8µM*	?	?	6.7µM*	nt
SMILES	NPC1 promoter act	Rab9 prom act	ELG1 DNA repair	ELG1 genotox	FLuc modulator	SMN2 splice up
O=C(c1cc(-c2ccc(Cl)cc2Cl)on1)N1CCOCC1	0.4µM*	0.32µM*	?	0.65µM*	0.76µM*	1.3µM*
CCn1c(CNC(=O)c2ccc(OC)cc2)nnc1SCC(=O)Nc1ccc(C)cc1	nt	nt	nt	nt	-17%	3%
N#C/C(=C\c1ccc(OC(F)F)cc1)C(=O)N1CCCCC1	0%	-6%	9%	15%	13µM*	nt
COc1cccc(C(=O)N2c3nc(-c4ccco4)nn3C3(CCCCC3)[C@@H]3CCCC[C@@H]32)c1	nt	nt	nt	nt	1%	nt
Cc1ccc(N2CCN(C(=O)C3CCN(S(=O)(=O)c4ccc5c(c4)oc(=O)n5C)CC3)CC2C)cc1 (stereo not drawn)	nt	nt	nt	nt	-5%	-9%
CN(C)S(=O)(=O)c1cccc(-c2cn3cc(Cl)ccc3n2)c1	24%	21%	-16%	?	?	-5%
Cc1cccc(C(=O)NCC(=O)OCC(=O)c2cc(C)n(CC3CCCO3)c2C)c1 (stereo not drawn)	15%	22%	?	?	21µM*	8%
Cc1ccc(Cl)cc1NC(=O)CC1Sc2ccccc2NC1=O (stereo not drawn)	nt	nt	nt	nt	-1%	-4%
O=C(Cc1nc2ccccc2[nH]c1=O)c1ccccc1	3.2µM*	1.4µM*	?	?	3.4µM*	11µM*
Cc1cc(C)n(-c2nc(C)c(C)c(=O)n2CC(=O)Nc2cccc([N+](=O)[O-])c2)n1	nt	nt	nt	nt	-11%	nt
CCS(=O)(=O)N1CCc2nc(-c3ccccc3)sc2C1	0.63µM*	1.1µM*	?	?	4.8µM*	nt
CCc1nnc(NS(=O)(=O)c2ccc(N/C=C\C(=O)c3ccc4ccccc4c3)cc2)s1	1%	-8%	20%	6%	?	-5%
COc1ccc(-n2cnc3ccccc32)cc1	4%	3%	8.2µM*	-15%	?	-10%
CCCN(C(=O)c1ccco1)c1nnc(-c2ccccc2C)s1	21%	?	-2%	?	12µM*	nt
CC(C)(C)C1CCc2[nH]c3ccccc3c(=O)c2C1 (stereo not drawn)	20%	10%	?	?	6µM*	-6%
